CSC inhib: blocks cancer stem cells; AID 2717; inhibition, % at 7.5 µM; cancer stem cell-like cells viability, luminescence; actives 1.1% (n = 300,000); in the data active = inhibition above about 75%; inconclusive = no clear call, values can overlap the other calls; tested in HMLE shEcad cells
Beta apoptosis: blocks beta cell apoptosis. INS-1E cytokine-induced death, ATP luminescence, 48 h; percent of positive-control rescue, neutral wells zero. actives 0.8% (n = 300,000). protection from apoptosis, % (test concentration not listed). AID 435005;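 active = Every replicate reaches about 75%, or at least half do and their mean reaches it too, limit read from the data; inconclusive = At least half of replicates reach the limit but their mean does not; inactive = Under half of replicates reach the limit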;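 also: 0% = cytokine-treated negative control wells and 100% = positive control rescue; higher means more ATP so stronger rescue from cytokine killing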
Calb FLC: C. albicans growth modulation with fluconazole; C. albicans CaCi-2 (fluconazole-resistant clinical isolate) + fluconazole, Alamar Blue growth, 48 h; growth inhibition, % (no concentration beside the values); actives 0.57% (n = 300,000);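 active = growth inhibition above about 58% in most replicates, limit read from the data, passing the limit was not always enough; inconclusive = exactly half the replicates above a set limit; inactive = most replicates below a set limit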;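 also: all wells also contain fluconazole at 8 µg/ml as a sub-toxic cotreatment; 0% = median of DMSO wells and 100% = median of geldanamycin control wells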
Mdm2-MdmX inh: inhibitors of human Mdm2/MdmX interaction | SaOS-2 split-luciferase Mdm2/MdmX complementation, luminescence | actives 3% (n = 330,000) | inhibition, % at 8 µM | O15151+Q00987;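 active = inhibition of at least 50% at 8 µM in the primary screen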
Target sequence (O15151 whole entry, looked up): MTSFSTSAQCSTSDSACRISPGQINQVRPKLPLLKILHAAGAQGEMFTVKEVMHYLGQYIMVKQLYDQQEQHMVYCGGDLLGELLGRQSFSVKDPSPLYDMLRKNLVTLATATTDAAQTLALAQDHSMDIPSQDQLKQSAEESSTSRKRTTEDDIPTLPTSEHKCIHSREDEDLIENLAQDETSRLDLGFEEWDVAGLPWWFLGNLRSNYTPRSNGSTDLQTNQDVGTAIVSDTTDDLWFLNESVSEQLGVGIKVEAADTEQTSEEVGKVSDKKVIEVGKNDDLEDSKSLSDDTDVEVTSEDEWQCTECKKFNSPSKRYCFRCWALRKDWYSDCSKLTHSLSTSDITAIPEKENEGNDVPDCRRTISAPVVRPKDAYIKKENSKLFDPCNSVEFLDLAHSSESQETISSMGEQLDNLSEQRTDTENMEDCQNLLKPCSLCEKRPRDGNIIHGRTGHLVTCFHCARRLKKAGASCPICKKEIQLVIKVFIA
Target sequence (Q00987 whole entry, looked up): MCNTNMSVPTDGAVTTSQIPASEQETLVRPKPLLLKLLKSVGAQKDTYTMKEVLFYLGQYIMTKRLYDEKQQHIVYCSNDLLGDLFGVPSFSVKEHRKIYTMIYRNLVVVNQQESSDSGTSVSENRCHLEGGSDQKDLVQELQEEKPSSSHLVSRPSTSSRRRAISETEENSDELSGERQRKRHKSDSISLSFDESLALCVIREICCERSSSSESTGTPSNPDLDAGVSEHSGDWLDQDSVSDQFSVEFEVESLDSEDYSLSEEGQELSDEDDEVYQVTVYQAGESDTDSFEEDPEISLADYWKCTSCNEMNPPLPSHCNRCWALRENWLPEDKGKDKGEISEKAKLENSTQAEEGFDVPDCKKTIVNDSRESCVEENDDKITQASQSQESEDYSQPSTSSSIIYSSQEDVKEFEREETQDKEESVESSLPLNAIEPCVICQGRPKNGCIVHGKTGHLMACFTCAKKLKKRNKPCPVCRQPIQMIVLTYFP
MPTP block: permeability transition pore inhibition; isolated mouse mitochondria, Ca2+ swelling absorbance, 30 min; inhibition, % at 10 µM; actives 1.4% (n = 360,000); AID 602449;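 active = inhibition of 50% or more, scaled per plate between neutral and stimulator controls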;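 also: 0% = DMSO wells given calcium and 100% = 1 mM EGTA wells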
MPTP counter: membrane potential counter-screen of mitochondrial pore inhibitors | inhibition, % at 10 µM | shares compounds with MPTP block | actives 78% (n = 5,000) | AID 624504 | isolated mitochondria, Rhodamine 123 fluorescence; in the data active = inhibition above about 22%;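 also: 0% = DMSO vehicle and 100% = positive control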
MPTP swell DR: MPTP inhibition, dose response swelling confirmation; shares compounds with MPTP block; isolated mitochondria swelling, absorbance; IC50, µM; actives 58% (n = 780); AID 651561; in the data active = IC50 below about 20 µM
MPTP counter DR: counter-screen for mitochondrial permeability transition pore inhibitors, dose response | isolated mitochondria counterscreen, fluorescence read-out | shares compounds with MPTP block | IC50, µM | actives 49% (n = 780); in the data active = IC50 below about 80 µM
* marks the source's active call; other numbers are inactive results; i = inactive; ? = inconclusive; . = no result shown. Most compounds without a hit are left out; they make up all but 4.8% or so of the library.

SMILES | CSC inhib | Beta apoptosis | Calb FLC | Mdm2-MdmX inh | MPTP block | MPTP counter | others
COc1ccc(NC(=O)C2Cc3c(-c4ccc5c(c4)OCO5)ccnc3O2)cc1OC (stereo not given) | . | . | . | . | 96* | 89*
COc1ccccc1N(C)c1cc2c(c3c1ccn3C)C1CCC2O1 (stereo not given) | . | . | . | . | 0 | .
C/C(CC(=O)Nc1ccc(Cl)c(C(F)(F)F)c1)=N\NC(=O)c1ccccc1O | -12 | 23 | -1 | 44 | 98* | 70*
O=C(Nc1cccc(F)c1)Nc1ccc2c(c1)CCC2 | . | -1 | -1 | -51 | 67* | 92*
COc1ccc2cc(CNCCOCCOCCNCc3ccc4cc(OC)ccc4c3)ccc2c1 | . | . | . | . | 97* | -10
CC(OC(=O)CCc1nc2ccccc2c(=O)[nH]1)C(=O)c1ccc(C(C)(C)C)cc1 (stereo not given) | -3 | -4 | 2 | 3 | 96* | 86*
CN(C)c1ccc(CNC(=O)C2(C)Cc3c(-c4cccc(C(F)(F)F)c4)ccnc3O2)cc1 (stereo not given) | . | . | . | . | 1 | .
C1=C(CCNc2ncnc3c2[nH]c2ccccc23)CCCC1 | 77* | 130* | . | . | 104* | 83*
CCOC(=O)c1ccc(N2CCN(c3ccccc3F)CC2)c(NC(=O)Nc2ccccc2)c1 | -5 | 22 | -4 | 9 | 96* | 87*
N#Cc1cnc2sc3ccccc3n2c1=N | -7 | 3 | -4 | -28 | 72* | 81*
COc1cc([N+](=O)[O-])ccc1NC(=S)Nc1cc(C(=O)OC(C)C)cc(C(=O)OC(C)C)c1 | 28 | -8 | -3 | 10 | 92* | 84*
CCOC(=O)N1CCN(C(=O)C[C@@H]2C[C@@]3(C(=O)OCC)CCC=C3N(Cc3cccc4ccccc34)C2=O)CC1 | . | . | . | . | 1 | .
CCN(CC#CCC(O)(c1ccccc1)C1CCCC1)C(C)C (stereo not given) | 9 | 3 | 13 | 22 | 78* | -4 | MPTP swell DR=i;MPTP counter DR=>80
CCC(OC(=O)c1cccs1)C(=O)NCc1ccc(C)cc1 (stereo not given) | 3 | -5 | 4 | -23 | -1 | .
CC(C)CC(=O)Nc1ccc(F)c(Cl)c1 | -3 | -2 | -3 | 21 | 13 | .
Cc1cc(Cl)c(S(N)(=O)=O)cc1OCC(=O)NC1CCCCC1 | 4 | -5 | -6 | -3 | 1 | .
C[C@H]1CN([C@@H](C)CO)C(=O)Cc2cc(NC(=O)CCC(F)(F)F)ccc2O[C@H]1CN(C)S(=O)(=O)c1ccc(F)cc1 | 45 | -8 | . | 43 | 1 | .
COc1ccccc1-c1cnn2c(NCCc3ccccc3)cc(C)nc12 | 10 | -1 | 12 | -30 | 0 | .
O=C(/C=C/c1ccccc1)NC(=S)Nc1ccc(N2CCOCC2)cc1 | 5 | -2 | 5 | 32 | 2 | .
CCCNC(=O)c1cc(C2CCCCN2C(=O)c2cc(C(C)(C)C)nn2C)on1 (stereo not given) | . | . | . | . | 1 | .
Cc1ccc(Nc2nc(N)c([N+](=O)[O-])c(N3CCCC(C)C3)n2)cc1C (stereo not given) | 40 | 33 | 51 | 8 | 55* | -9 | MPTP swell DR=i;MPTP counter DR=70*
Cc1sc(NC(=O)CN2CCCC2)nc1-c1ccc2c(c1)CCN2C(=O)c1cccc(F)c1 | -2 | . | 21 | 38 | 59* | -15 | MPTP swell DR=i;MPTP counter DR=35*
COC(=O)[C@@]1(C(C)C)N=C(c2cc(OC)c(OC)c(OC)c2)[C@]2(O1)C(=O)Nc1ccc(F)cc12 | . | . | . | . | 0 | .
Cc1c(CCOC(=O)c2ccc(Cl)cc2Cl)sc[n+]1CC(=O)c1ccc(Br)cc1 | 19 | 26 | . | -13 | -1 | .
CCOC(=O)c1ccc(N2CCN(c3ccc(F)cc3)CC2)c(NC(=O)Nc2cccc(OC)c2)c1 | . | 8 | -1 | -25 | 92* | 84*
SMILES | CSC inhib | Beta apoptosis | Calb FLC | Mdm2-MdmX inh | MPTP block | MPTP counter | others
COc1ccc2c(c1)N(C[C@H](C)CN(C)C)c1ccccc1S2 | . | . | . | . | 67* | -16 | MPTP swell DR=8.8*;MPTP counter DR=>80
CCN(C[C@H]1N[C@@](C)(C(=O)OC)[C@H]2C(=O)N(C)C(=O)[C@@H]12)C(=O)Nc1ccc(OC)cc1 | . | 0 | . | 1 | 0 | .
COc1ccc(NC(=O)NCCCN2CCN(c3cc(C)ccc3C)CC2)cc1 | 22 | -3 | 22 | 26 | 82* | -4 | MPTP swell DR=15*;MPTP counter DR=39*
CC1CCCC(NC(=O)c2cc(S(=O)(=O)N3CCCCC3)c[nH]2)C1C (stereo not given) | . | . | . | . | -1 | .
O=C(Nc1ccccc1)c1nnn(Cc2ccccc2)c1NC(=O)C(F)(F)F | 20 | -8 | ? | 3 | 89* | 84*
O=C(CSc1nc2ccc(Cl)cc2[nH]1)NC1CCCc2ccccc21 (stereo not given) | -24 | 0 | -9 | 15 | 63* | 62*
Cn1cnc(S(=O)(=O)N2CCCCC2c2cc(C(=O)NCc3ccc(Cl)c(Cl)c3)no2)c1 (stereo not given) | . | . | . | . | 1 | .
CC(Nc1nc(-c2ccc(F)cc2)cs1)c1nc2cc(Cl)c(N3CCCCC3)cc2n1CCOCCO (stereo not given) | 36 | 3 | 3 | 29 | 0 | .
O=C(C=P(c1ccccc1)(c1ccccc1)c1ccccc1)c1ccccc1-c1ccccc1C(=O)C=P(c1ccccc1)(c1ccccc1)c1ccccc1 | . | . | . | . | 94* | 99*
Cc1ccc(NC(=O)C(C)c2ccc(-c3ccccc3)c(F)c2)cc1 (stereo not given) | 42 | 56 | -5 | 35 | 89* | 110*
CCC(O)(CC)C(=O)N/N=C/c1cc(Br)cc(Br)c1O | ? | 28 | 6 | 43 | 83* | 46*
On1c2c(c3c4nonc4ccc31)CCCC2 | -10 | -9 | 57 | 17 | . | .
O=C(CSc1nc2ccc([N+](=O)[O-])cc2[nH]1)c1ccc2ccccc2c1 | . | 6 | 42 | 0 | 99* | 68*
Cc1sc2ncnc(N3CCC(C(=O)N(C)CC(=O)Nc4cccc(F)c4)CC3)c2c1C | . | . | . | . | 2 | .
Cc1cc(C)n(CCNC(=O)c2cc(COc3ccc4ncccc4c3)on2)n1 | -8 | 11 | 9 | 26 | 63* | 37*
